The campaign covered roughly 310,000 compounds. About 14,000 (4.5%) showed an effect of 50% or more. Effects have a minus sign here. Only a selection was taken, and strong results are over-represented in it overall.
The compounds below were run against human ether-à-go-go-related gene (hERG) potassium channel (human, UniProt Q12809) (assay: primary screen, population patch clamp on CHO cells stably expressing hERG; higher = less effect of the substance).
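Note: peak tail current of the secondary pulse compared with the same well before compound.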

human ether-à-go-go-related gene (hERG) potassium channel, sequence (Q12809 whole entry, looked up): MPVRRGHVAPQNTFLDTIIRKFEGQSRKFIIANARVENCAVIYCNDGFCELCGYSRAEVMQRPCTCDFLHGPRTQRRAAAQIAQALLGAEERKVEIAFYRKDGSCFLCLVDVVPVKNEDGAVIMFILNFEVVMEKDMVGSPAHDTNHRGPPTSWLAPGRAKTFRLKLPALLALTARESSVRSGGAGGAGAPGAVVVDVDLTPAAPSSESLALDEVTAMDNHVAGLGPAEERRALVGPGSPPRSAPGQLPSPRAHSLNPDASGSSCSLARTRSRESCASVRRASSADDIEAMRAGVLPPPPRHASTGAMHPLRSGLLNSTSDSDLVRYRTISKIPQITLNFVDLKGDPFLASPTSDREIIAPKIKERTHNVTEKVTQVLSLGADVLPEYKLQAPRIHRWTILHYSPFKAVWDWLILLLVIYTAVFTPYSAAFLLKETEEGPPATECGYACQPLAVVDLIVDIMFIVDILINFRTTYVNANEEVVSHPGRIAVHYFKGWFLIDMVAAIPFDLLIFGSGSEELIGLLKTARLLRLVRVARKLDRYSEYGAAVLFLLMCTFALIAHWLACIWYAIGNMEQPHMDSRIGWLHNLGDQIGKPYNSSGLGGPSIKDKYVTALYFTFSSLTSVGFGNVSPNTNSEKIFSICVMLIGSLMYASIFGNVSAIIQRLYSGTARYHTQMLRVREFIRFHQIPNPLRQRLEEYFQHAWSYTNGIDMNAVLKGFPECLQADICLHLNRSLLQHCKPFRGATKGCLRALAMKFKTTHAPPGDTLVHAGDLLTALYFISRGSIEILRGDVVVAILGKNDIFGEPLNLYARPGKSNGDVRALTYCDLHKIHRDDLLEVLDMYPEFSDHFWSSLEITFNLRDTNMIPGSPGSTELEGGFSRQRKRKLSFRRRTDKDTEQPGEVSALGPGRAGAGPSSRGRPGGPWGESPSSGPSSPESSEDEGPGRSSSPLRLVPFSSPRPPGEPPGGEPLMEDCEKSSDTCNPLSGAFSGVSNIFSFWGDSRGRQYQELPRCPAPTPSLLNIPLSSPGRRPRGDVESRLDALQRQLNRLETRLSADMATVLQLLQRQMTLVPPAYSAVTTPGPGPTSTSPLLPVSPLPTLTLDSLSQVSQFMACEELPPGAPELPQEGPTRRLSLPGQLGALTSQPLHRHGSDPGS

| Compound | hERG current change (%, negative = inhibition) at 10uM [%] |
| --- | --- |
| CCOc1ccc2[nH]c(C)c(CN3CCCCC3)c(=O)c2c1 | -13.1 |
| Cc1ccc(OCC(=O)Nc2ccc(C)c(S(=O)(=O)N3CCCCC3)c2)c([N+](=O)[O-])n1 | -45.4 |
| COc1cccc(C(=O)NNS(=O)(=O)c2ccc(F)cc2)c1 | 9.31 |
| O=C(O)CCC(=O)N1CCN(c2cccc(Cl)c2)CC1 | 12 |
| O=C(CSc1nnc(Cn2cnc3ccccc32)o1)c1ccccc1 | -7.21 |
| CN1C(CC(=O)c2ccccc2)CCCC1CC(O)c1ccccc1 (stereo not drawn) | -82.4 |
| O=C(O)Cn1c(SCCOc2ccccc2)nc2ccccc21 | 0.876 |
| Cl.OC(COc1ccc(Cl)cc1)CN1CCN(c2ccccc2)CC1 (stereo not drawn) | -29.7 |
| COc1ccc(CN(C)Cc2nc(Cc3ccccc3Cl)no2)cc1OC | -10.9 |
| COc1ccnc(Oc2ccccc2)c1C(N)=O | 20.2 |
| CCCCN1C[C@H](Cc2ccccc2)[C@@H](CC(=O)NCc2ccc(OC)cc2)C1=O | -61.8 |
| CC(C)Cc1ccc(CN2CCCC(NC(=O)Cn3cnnn3)C2)cc1 (stereo not drawn) | -26.5 |
| O=C(CN1CCN(c2ccc(Cl)cc2)CC1)Nc1ccc(F)c(F)c1 | -18.7 |
| COc1ccc(CCNC(=O)C(=O)NCC2CCCO2)cc1OC (stereo not drawn) | 3.13 |
| O=C(COc1ccccc1)Nc1ccc(CN2CCCCC2)cc1 | -26.9 |
| COc1ccc(-n2c(C)c3c(OC)cccc(=O)c3c2C)cc1 | -60.2 |
| Cc1nnc2ccc(-c3cccc(NC(=O)Cc4cccs4)c3)nn12 | -25.9 |
| COc1ccccc1NC(=O)CN1C(=O)NC(CC(C)C)C1=O (stereo not drawn) | 4.37 |
| COc1cccc(C(=O)N2CCCC(CCC(=O)NCc3ccc(F)c(F)c3)C2)c1 (stereo not drawn) | -17.5 |
| CC(C)n1c(O)c(N=NC(=O)C2COc3ccccc3O2)c2ccccc21 (stereo not drawn) | 12.4 |

| Compound | hERG current change (%, negative = inhibition) at 10uM [%] |
| --- | --- |
| COc1ccc(Cl)cc1NC(=O)CN(C)C(=O)c1ccc(N2CCCCCC2)c([N+](=O)[O-])c1 | 5.32 |
| CCCCCCSc1cc(-c2nc3cnccn3c2NCc2ccccc2)ccc1OC.O=C(O)C(F)(F)F | 0.374 |
| O=C(Nc1ccc(S(=O)(=O)NC2=NCCCCC2)cc1)c1ccco1 | 2.7 |
| CN1/C(=C/c2cccc[n+]2CCO)Sc2ccccc21.[I-] | 12.4 |
| O=C(COc1ccccc1)NC1CCSc2ccccc21 (stereo not drawn) | 0.0355 |
| Cc1cccn2c(=O)c3cc(C(=O)NCc4ccco4)c(=N)n(CCOCCO)c3nc12 | -74.9 |
| Cl.NC(N)=NC(=O)c1nc(Cl)c(N)nc1N.O | -0.314 |
| CN(C)c1nc(N)c([N+](=O)[O-])c(N2CCCCCC2)n1 | 2.69 |
| COCCCn1cc(C(=O)c2cc(OC)ccc2OCC(=O)Nc2cc(C)on2)cc(C#N)c1=O | -53 |
| CC1(C)CC(N2CCCC2)=CC(=[N+]2CCCCC2)C1.[I-] | 3.58 |
| CCOC(=O)C(NC(=O)Nc1cccc(C)n1)(OCC(F)(F)F)C(F)(F)F (stereo not drawn) | 5.06 |
| O=C(O)c1ccc(S(=O)(=O)N2CCC(n3nnc4cc(C(F)(F)F)ccc43)CC2)cc1 | -37.7 |
| CCN(CC)CCN(C(=O)c1ccc2ccccc2c1)c1nc2ccc(OC)cc2s1.Cl | -30 |
| CCOC(=O)C1(Cc2ccccc2)CCN(Cc2cc(OC)c3c(c2)OCO3)CC1 | -60.7 |
| Cn1c(N2CCN(C(=O)NCc3ccccc3)CC2)nc2ccccc21 | -60 |
| COC(=O)C1Sc2[nH]c(=O)sc2C(c2ccc(Cl)cc2)C1C(=O)OC (stereo not drawn) | -67 |
| COc1ccc2c(c1)C(c1ccc(N3CCOCC3)cc1)=NNC(c1cccnc1)=N2 | -5.34 |
| CCOc1ccc(-c2cn[nH]c2N)cc1 | -5.03 |
| O=C(NCCc1cccs1)c1ccc(CS(=O)Cc2ccc(Cl)cc2)o1 (stereo not drawn) | -20.4 |

Source: PMC4336329 (PLoS ONE, 2015)
